Here are results for 42 compounds from publication PMC4336329 (PLoS ONE, 2015).

Each structure is given as a SMILES string. Among all 310,000 compounds or so, about 14,000 (4.5%) showed an effect of 50% or more. Effects have a minus sign here. The sample holds strong results, similar compounds and a random draw of the others, so the mix is not that of the screen.
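Further: peak tail current of the secondary pulse compared with the same well before compound.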

The target of this assay is human ether-à-go-go-related gene (hERG) potassium channel (human, UniProt Q12809). Kind of assay: primary screen, population patch clamp on CHO cells stably expressing hERG; higher = less effect of the substance.
human ether-à-go-go-related gene (hERG) potassium channel, sequence (Q12809 whole entry, looked up): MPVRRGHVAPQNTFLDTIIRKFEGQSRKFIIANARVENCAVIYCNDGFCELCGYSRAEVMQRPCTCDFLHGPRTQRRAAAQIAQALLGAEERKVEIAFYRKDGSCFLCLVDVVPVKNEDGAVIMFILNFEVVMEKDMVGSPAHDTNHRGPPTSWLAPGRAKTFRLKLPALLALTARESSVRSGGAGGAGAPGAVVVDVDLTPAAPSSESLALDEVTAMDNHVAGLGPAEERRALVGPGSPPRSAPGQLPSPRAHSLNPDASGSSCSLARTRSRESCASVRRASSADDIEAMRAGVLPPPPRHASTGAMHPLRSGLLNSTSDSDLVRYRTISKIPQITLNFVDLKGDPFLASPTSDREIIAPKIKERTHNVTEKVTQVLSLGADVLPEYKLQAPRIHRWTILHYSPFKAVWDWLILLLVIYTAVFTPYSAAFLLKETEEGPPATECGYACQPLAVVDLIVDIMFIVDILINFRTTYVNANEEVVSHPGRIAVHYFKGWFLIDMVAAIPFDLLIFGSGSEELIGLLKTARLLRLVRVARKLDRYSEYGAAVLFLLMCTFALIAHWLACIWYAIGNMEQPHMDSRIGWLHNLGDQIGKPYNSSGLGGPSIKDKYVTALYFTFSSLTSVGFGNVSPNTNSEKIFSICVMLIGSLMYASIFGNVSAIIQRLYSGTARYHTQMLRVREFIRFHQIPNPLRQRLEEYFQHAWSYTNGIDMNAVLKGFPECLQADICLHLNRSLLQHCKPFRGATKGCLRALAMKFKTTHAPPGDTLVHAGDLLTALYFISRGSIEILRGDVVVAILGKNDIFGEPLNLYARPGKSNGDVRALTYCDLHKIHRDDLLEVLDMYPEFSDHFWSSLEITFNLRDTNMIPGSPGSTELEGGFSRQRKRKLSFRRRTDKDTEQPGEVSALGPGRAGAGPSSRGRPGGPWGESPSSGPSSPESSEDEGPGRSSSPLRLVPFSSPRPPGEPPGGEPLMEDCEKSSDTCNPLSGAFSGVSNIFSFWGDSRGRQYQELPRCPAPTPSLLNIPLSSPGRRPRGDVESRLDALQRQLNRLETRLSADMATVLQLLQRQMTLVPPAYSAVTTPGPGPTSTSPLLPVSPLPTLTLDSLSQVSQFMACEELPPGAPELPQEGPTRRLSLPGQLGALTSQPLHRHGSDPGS
As for `O=C(c1cccs1)N1CCN(C(=O)c2ccco2)c2ccccc2C1`, the “hERG current change (%, negative = inhibition) at 10uM” value is on record as -13.6%.
The result for `COc1ccc(CC(=O)NC(c2ccccc2)c2ccc(C)cc2)c(OC)c1` (stereo not drawn) reads 11.3%; that for `O=C(c1ccc(Cl)cc1)N1CCN(C(=O)C2CCCCC2)CC1`, -2.89%; that for `CCOc1ccc(CN2CCSCC2)cc1`, 2.36%.
The result for `Cc1ccc2cc(CCNC(=O)c3ccc4c(c3)OCO4)c(=O)[nH]c2c1C` reads 4.17%; that for `CCNC(=O)NC(=O)C(C)N1C(=O)NC(c2ccccc2)(c2ccccc2)C1=O` (stereo not drawn), -43.6%; that for `CCOc1ccc(C(=O)Nc2nnc(S(=O)(=O)N(C)Cc3ccco3)s2)cc1`, 9.14%.
Then `CCC(=O)N1CCc2cc(S(=O)(=O)NC(C(=O)NCc3ccccc3)C(C)C)ccc21` (stereo not drawn), with 13.2%; and `c1ccc(SCCN2CCc3ccccc3C2)cc1`, with -19.3%.
`COc1ccc(C(=O)N2CCC(C(=O)N3CCN(c4ccccc4)CC3)CC2)cc1`: the “hERG current change (%, negative = inhibition) at 10uM” value is -48.7%.
Then `COc1cccc(CNS(=O)(=O)c2ccc3c(c2)CC(C)N3C(=O)C2CC2)c1` (stereo not drawn), with 18.5%; and `Cn1cc(C(=O)NC2CCCCC2)c(=O)c2cc(S(=O)(=O)N3CCOCC3)ccc21`, with 11.8%; and `CC12CCC(C(=O)NNC(=O)c3ccc(F)cc3)(OC1=O)C2(C)C` (stereo not drawn), with 24.6%.
The result for `Cc1nn(CC(O)Cn2c3c(c4ccccc42)CCN(C)C3=O)c(C)c1Br` (stereo not drawn) reads -17.5%.
`CN(CC(=O)NCc1ccc(F)cc1)Cc1ccc(Br)cc1`: the “hERG current change (%, negative = inhibition) at 10uM” value is reported as -35.5%.
As to `COc1cc(/C=C(\C#N)C(=O)NCC2CCCO2)ccc1OCC(N)=O` (stereo not drawn), the “hERG current change (%, negative = inhibition) at 10uM” value is 28.7%.
The result for `CCN(CCn1cccn1)C(=O)CCc1nnc(CCCc2ccccc2)o1` reads -37%; that for `O=c1c2ccccc2nc2n1C(CSCc1ccc(Cl)cc1Cl)CS2` (stereo not drawn), -21.8%.
The result for `C=CCn1c(SCC(=O)Nc2c(C)n(C)n(-c3ccccc3)c2=O)nc2ccccc2c1=O` reads -32.9%; that for `O=c1cc(CO)oc(C(Nc2ccccn2)c2ccccc2F)c1O` (stereo not drawn), 17.5%; that for `Cc1ccc(-n2nc3c(c2NC(=O)CC(C)C)CS(=O)(=O)C3)c(C)c1`, 25%.
For `CCOc1ccc(C(=O)c2cc([N+](=O)[O-])ccc2N2CCOCC2)cc1`, the “hERG current change (%, negative = inhibition) at 10uM” value is listed as -20.4%.
For the compound `COc1ccccc1N=Nc1c(O)[nH]c2ccc(Br)cc12`, the “hERG current change (%, negative = inhibition) at 10uM” value is reported as 14.2%.
`Cc1cc(-c2nn(-c3ccccc3F)cc2CN2CCCC(O)C2)c(C)s1` (stereo not drawn): the “hERG current change (%, negative = inhibition) at 10uM” value is recorded as -9.16%.
Then `Cc1cccc(-c2nc(CN3CCCC(C(=O)NC4CCCCC4)C3)c(C)o2)c1` (stereo not drawn), with -60.4%; and `O=C(Nc1cc(C(F)(F)F)ccc1N1CCOCC1)c1cnccn1`, with -2.15%.
Take `CCCCNCC1C(Oc2ccc(Cl)cc2)C(=O)N1c1ccccc1C.Cl` (stereo not drawn): the “hERG current change (%, negative = inhibition) at 10uM” value was -65.9%.
As to `CC(=O)N/C(=C\c1ccccc1)C(=O)OCc1ccc(C)cc1`, the “hERG current change (%, negative = inhibition) at 10uM” value is given as -19.9%.
The result for `Cc1ccccc1NC(=O)CSc1nnc(-c2ccco2)n1N` reads 4.14%; that for `Cc1ccc(CN2CCC(c3cc(-c4ccc(Cl)cc4)n[nH]3)CC2)cc1`, -78.8%.
Then `Cc1cccc2nc(CSCc3ccco3)cn12`, with -2.01%.
In the case of `CC(=O)N1CCC(=NNC(=O)c2cc3ccccc3cc2O)CC1`, the “hERG current change (%, negative = inhibition) at 10uM” value is 16.8%.
The result for `O=c1[nH]c(CN2CCN(S(=O)(=O)c3ccccc3C(F)(F)F)CC2)nc2sc3c(c12)CCCC3` reads 10.9%; that for `Cc1cccc(NC(=O)c2ccc(-c3ccccc3[N+](=O)[O-])o2)c1`, -55.2%.
The result for `OC(C#CCN1CCCC1)(c1ccccc1)c1ccccc1` reads -28.8%.
The result for `O=C(Nc1ccc(N2CCN(C(=O)c3cccs3)CC2)cc1)c1ccc(Br)o1` reads -75.8%; that for `Cc1ccc(Cl)c(OCCN2CCc3ccccc3C2)c1.Cl`, -9.17%; that for `Cc1ccccc1C(=O)NC1CC2CCCC(C1)N2Cc1ccccc1` (stereo not drawn), -25%.
`N#CC1=C(Nc2ccccc2)SC=C(c2ccc(F)cc2)N=C1N1CCOCC1`: the “hERG current change (%, negative = inhibition) at 10uM” value is on record as -10.8%.
`CCN(Cc1ccccc1)Cc1c(F)cccc1F`: the “hERG current change (%, negative = inhibition) at 10uM” value worked out at -0.224%.
Then `CCCCCC1CC(CC(=O)Nc2ccc([N+](=O)[O-])cc2)OC1=O` (stereo not drawn), with -53.1%; and `COCCNC(=O)c1cc(-c2ccccc2)nn1CC1CC(c2cccc([N+](=O)[O-])c2)=NO1` (stereo not drawn), with -50.6%.
